Test [1] in a line: ATG_E_Box_CIS: Attagene CIS-FACTORIAL HepG2 Assay for human Enhancer Box (E-box) (AID 2282936). Particulars: HepG2 E-box cis-reporter transcription, actives raise or lower the signal. The essentials:
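Endogenous transcription factor activity was sensed in human HepG2 liver cells through transfected cis-promoter reporter units. After 24 h of dosing, total RNA was reverse-transcribed and reporter cDNA resolved by capillary electrophoresis.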

Test [2] in a line: ATG_M_61_CIS: Attagene CIS-FACTORIAL HepG2 Assay for M61 Transcription Factor (Internal Marker) (AID 2282937). Particulars: HepG2 Attagene CIS-FACTORIAL M61 internal marker reporter; actives raise or lower the signal. The essentials: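 Multiplexed reporter mRNA assay, HepG2 human hepatoma cells, 24 h treatment. Signal: FAM-labelled, HpaI-digested RT-PCR fragments by CE. Fit: bidirectional, baseline DMSO.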

The nature of test [3]: ATG_EGR_CIS: Attagene CIS-FACTORIAL HepG2 Assay for human Early Growth Response 1 (EGR1) (AID 2282938). Particulars: HepG2 Attagene CIS-FACTORIAL EGR reporter mRNA; actives raise or lower the signal. The method in brief:
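Multiplexed cis-reporter system in human hepatoma HepG2 cells, transiently transfected. Cells are dosed for 24 h; reporter transcripts are amplified, fluorescently tagged and sized by capillary electrophoresis, with DMSO as negative control.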

A short description of test [4]: ATG_M_19_CIS: Attagene CIS-FACTORIAL HepG2 Assay for M19 Transcription Factor (Internal Marker) (AID 2282939). As to conditions: HepG2 Attagene CIS-FACTORIAL M19 internal marker reporter; actives raise or lower the signal. The method in brief: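 Transfect HepG2 with MRTU reporter library → dose chemical, 24 h → isolate total RNA, reverse-transcribe with oligo(dT) → PCR, 6-FAM label, HpaI cut (2 h, 37 C) → capillary electrophoresis. Bidirectional fit vs DMSO.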

Test [5] is described as follows: ATG_ERE_CIS: Attagene CIS-FACTORIAL HepG2 Assay for Estrogen Response Element (ERE) (AID 2282940). Particulars: HepG2 ERE cis-reporter, Attagene RNA transcript; actives raise or lower the signal. The essentials:
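Transient MRTU transfection of human HepG2; cis-element promoters; 24 h dosing; total RNA → RT (oligo dT) → PCR → 6-FAM primer extension → HpaI digest → CE fluorescence. Bidirectional fit, DMSO baseline.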

Test [6] is described as follows: ATG_Ets_CIS: Attagene CIS-FACTORIAL HepG2 Assay for human Erythroblast Transformation Specific (ETS) (AID 2282941). Particulars: HepG2 ETS cis-reporter transcription, actives raise or lower the signal. The method in brief:
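Multiplexed reporter transcript profiling: HepG2, 24 h treatment, total RNA to cDNA, PCR, 6-FAM labelling, HpaI cut, capillary electrophoresis. Gain- or loss-of-signal fitted against DMSO.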

In test [7] the target is Hepatocyte nuclear factor 3-beta (Homo sapiens) (UniProt Q9Y261). In words: ATG_FoxA2_CIS: Attagene CIS-FACTORIAL HepG2 Assay for human Forkhead box A2 (FOXA2) (AID 2282942). As to conditions: HepG2 cis-reporter transcription factor activity, 24 h; actives raise or lower the signal. The essentials: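 Multiplexed cis-element reporter assay in transiently transfected HepG2. Twenty-four hours post-dosing, RNA was reverse-transcribed, amplified, FAM-labelled, HpaI-digested and separated by CE. Activity gain or loss relative to DMSO.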
Chain of Hepatocyte nuclear factor 3-beta (Homo sapiens) (Q9Y261 whole entry, looked up): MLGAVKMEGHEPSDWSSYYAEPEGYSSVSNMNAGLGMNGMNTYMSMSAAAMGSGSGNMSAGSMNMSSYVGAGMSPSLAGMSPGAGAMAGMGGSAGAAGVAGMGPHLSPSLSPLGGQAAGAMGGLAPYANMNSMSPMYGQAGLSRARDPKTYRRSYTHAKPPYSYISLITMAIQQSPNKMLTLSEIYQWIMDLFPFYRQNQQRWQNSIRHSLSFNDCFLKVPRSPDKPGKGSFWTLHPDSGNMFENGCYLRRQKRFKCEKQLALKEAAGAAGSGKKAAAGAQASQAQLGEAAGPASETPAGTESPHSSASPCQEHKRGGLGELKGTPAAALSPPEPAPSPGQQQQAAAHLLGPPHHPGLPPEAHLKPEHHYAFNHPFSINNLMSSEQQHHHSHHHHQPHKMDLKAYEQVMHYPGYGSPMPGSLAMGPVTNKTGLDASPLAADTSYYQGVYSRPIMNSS

Test [8] in a line: ATG_FoxO_CIS: Attagene CIS-FACTORIAL HepG2 Assay for human Forkhead box O (FoxO) (AID 2282943). Particulars: HepG2 Attagene cis-reporter, FoxO element, mRNA; actives raise or lower the signal. The essentials:
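24 h chemical exposure, HepG2 with transient cis-MRTU transfection. RNA extraction, oligo(dT) RT, reporter-specific PCR, primer-extension labelling, HpaI digestion, CE fragment analysis; bidirectional fit, DMSO baseline.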

The nature of test [9]: ATG_GATA_CIS: Attagene CIS-FACTORIAL HepG2 Assay for human GATA Binding Protein (AID 2282944). Particulars: HepG2 GATA cis-element reporter, Attagene multiplex mRNA; actives raise or lower the signal. The method in brief:
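Transient MRTU transfection, HepG2, 24 h compound exposure. Total RNA → oligo(dT) RT → PCR → 6-FAM primer extension → HpaI cut → CE. Bidirectional fit vs DMSO.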

Test [10] can be described thus: ATG_GLI_CIS: Attagene CIS-FACTORIAL HepG2 Assay for human Zinc Finger Protein GLI1 (AID 2282945). Particulars: HepG2, Attagene cis-factorial reporter mRNA, GLI element; actives raise or lower the signal. The method in brief: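 HepG2 cells transiently transfected with cis-promoter multiplexed reporter units report endogenous transcription factor activity. After 24 h chemical exposure, reporter mRNA was quantified by RT-PCR, 6-FAM labelling, HpaI digestion and capillary electrophoresis, with bidirectional fitting against DMSO.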

A short description of test [11]: ATG_GRE_CIS: Attagene CIS-FACTORIAL HepG2 Assay for human Glucocorticoid Response Elements (GRE) (AID 2282947). As to conditions: HepG2 GRE cis-reporter, Attagene multiplex mRNA; actives raise or lower the signal. The method in brief:
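Cells (HepG2) bearing transfected cis-promoter reporter transcription units were treated with chemical for 24 hours. Reporter mRNA was measured via RT-PCR with capillary electrophoresis, and activity was fitted in both directions relative to DMSO.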

Test [12] can be described thus: ATG_ISRE_CIS: Attagene CIS-FACTORIAL HepG2 Assay for human Interferon Regulatory Factor 1 (IRF1) binding to an Interferon-Stimulated Response Element (ISRE) (AID 2282948). As to conditions: HepG2 ISRE cis-reporter (Attagene), mRNA transcription readout; actives raise or lower the signal. The essentials:
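Signal reflects induction or loss of ISRE-linked reporter mRNA in transiently transfected HepG2 cells after a 24 h treatment, detected by fluorescent RT-PCR fragments on capillary electrophoresis and normalised to DMSO.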

Test [13] in a line: ATG_M_32_CIS: Attagene CIS-FACTORIAL HepG2 Assay for M32 Transcription Factor (Internal Marker) (AID 2282949).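 Further: background control marker of the multiplexed CIS panel rather than a real target.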 As to conditions: HepG2 Attagene cis-factorial M32 reporter, mRNA; actives raise or lower the signal. The method in brief:
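HepG2 human liver cells transiently transfected with cis-promoter-driven multiple reporter transcription units, dosed 24 h. Reporter mRNA quantified by RT-PCR, FAM-labelled primer extension, HpaI digest and capillary electrophoresis; bidirectional fit versus DMSO baseline.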

The nature of test [14]: ATG_M_06_CIS: Attagene CIS-FACTORIAL HepG2 Assay for M06 Transcription Factor (Internal Marker) (AID 2282950). Particulars: HepG2 Attagene CIS-FACTORIAL M06 internal marker reporter; actives raise or lower the signal. The method in brief:
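Read-out is fluorescence of labelled reporter cDNA fragments resolved by capillary electrophoresis after RT-PCR. Cells: HepG2 carrying transfected cis-promoter reporter units, treated 24 h. Gain or loss of signal fitted relative to DMSO.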

The target of test [15] is Hypoxia-inducible factor 1-alpha (Homo sapiens) (UniProt Q16665). Briefly: ATG_HIF1a_CIS: Attagene CIS-FACTORIAL HepG2 Assay for human Hypoxia Inducible Factor 1 (HIF1A) (AID 2282951). As to conditions: HepG2 Attagene cis-factorial HIF1a reporter transcription; actives raise or lower the signal. The essentials:
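Cis-element reporter constructs were transiently transfected into HepG2 cells, which were treated for 24 h; reporter RNA was reverse-transcribed, amplified, labelled and resolved by capillary electrophoresis.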

For test [16], the target named is Hepatocyte nuclear factor 6 (Homo sapiens) (UniProt Q9UBC0). Briefly: ATG_HNF6_CIS: Attagene CIS-FACTORIAL HepG2 Assay for human Hepatocyte Nuclear Factor 6 (HNF6) (AID 2282952). As to conditions: HepG2 Attagene cis-factorial HNF6 reporter transcription; actives raise or lower the signal. The method in brief:
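First, HepG2 cells were transfected with the multiplexed cis reporter library and dosed with chemical for 24 h. Next, RNA was reverse-transcribed, PCR-amplified and fluorescently labelled. Finally, HpaI-digested fragments were read by capillary electrophoresis.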

Test [17] deals with Heat shock factor protein 1 (Homo sapiens) (UniProt Q00613). In words: ATG_HSE_CIS: Attagene CIS-FACTORIAL HepG2 Assay for human Heat Shock Transcription Factor 1 (HSE) (AID 2282953). As to conditions: HepG2 HSE cis-reporter, Attagene RNA transcription; actives raise or lower the signal. The essentials:
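HepG2, transient MRTU transfection, cis-promoter reporters (endogenous TF activity). 24 h compound. RNA → oligo(dT) RT → PCR → 6-FAM primer extension → HpaI cut → CE. Bidirectional fit vs DMSO.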

A short description of test [18]: ATG_MRE_CIS: Attagene CIS-FACTORIAL HepG2 Assay for human Metal Responsive Element (MRE) (AID 2282954). Particulars: HepG2 MRE cis-reporter transcription, Attagene multiplex; actives raise or lower the signal. The method in brief:
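Cells were transfected with cis-promoter reporter transcription units, then dosed for 24 h. RNA was reverse-transcribed, amplified, fluorescently labelled and resolved by capillary electrophoresis, and activity was fitted in both directions relative to DMSO.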

The target of test [19] is Bile acid receptor (Homo sapiens) (UniProt Q96RI1). In words: ATG_IR1_CIS: Attagene CIS-FACTORIAL HepG2 Assay for human Nuclear Receptor Subfamily 1 Group H Member 4 (NR1H4), IR1 submotif (AID 2282946). As to conditions: IR1 reporter transcription, actives raise or lower the signal. The essentials: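 Readout: reporter transcript levels by RT-PCR with fluorescent capillary electrophoresis, from HepG2 cells transiently transfected with multiplexed cis-regulated reporters and dosed 24 h. Gain- or loss-of-signal fitted versus DMSO negative control.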
Chain of Bile acid receptor (Homo sapiens) (Q96RI1 whole entry, looked up): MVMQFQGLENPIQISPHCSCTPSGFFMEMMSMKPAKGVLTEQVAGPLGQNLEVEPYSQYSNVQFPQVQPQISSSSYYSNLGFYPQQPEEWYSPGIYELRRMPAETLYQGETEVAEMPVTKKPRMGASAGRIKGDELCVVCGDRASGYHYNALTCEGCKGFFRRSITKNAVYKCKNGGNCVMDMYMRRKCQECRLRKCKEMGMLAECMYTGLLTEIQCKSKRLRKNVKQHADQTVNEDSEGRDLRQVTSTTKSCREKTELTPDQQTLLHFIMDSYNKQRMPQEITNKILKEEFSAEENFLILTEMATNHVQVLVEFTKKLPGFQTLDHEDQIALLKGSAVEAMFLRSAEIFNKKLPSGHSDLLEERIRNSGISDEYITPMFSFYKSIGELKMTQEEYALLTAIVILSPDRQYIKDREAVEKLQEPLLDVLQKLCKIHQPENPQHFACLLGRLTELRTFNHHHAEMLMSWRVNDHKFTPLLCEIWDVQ

The nature of test [20]: ATG_PBREM_CIS: Attagene CIS-FACTORIAL HepG2 Assay for human Phenobarbital-responsive Enhancer Module (PBREM) (AID 2282955). As to conditions: HepG2 PBREM cis-reporter, Attagene multiplexed transcription; actives raise or lower the signal. The method in brief: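 Multiplexed cis-reporter readout in human hepatoma HepG2 cells; PBREM-regulated transcript quantified after 24 h exposure by fluorescent RT-PCR fragment analysis. Signal changes up or down fitted relative to DMSO.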

Active and inactive are the calls of the source. How the source made its calls: active means hit-call score of the fitted dose curve at least 0.9, where 1 is the maximum; inactive means score below 0.9.

Broadly, the AC50 is the concentration giving half of the maximal activity seen.

Chain of Heat shock factor protein 1 (Homo sapiens) (Q00613 whole entry, looked up): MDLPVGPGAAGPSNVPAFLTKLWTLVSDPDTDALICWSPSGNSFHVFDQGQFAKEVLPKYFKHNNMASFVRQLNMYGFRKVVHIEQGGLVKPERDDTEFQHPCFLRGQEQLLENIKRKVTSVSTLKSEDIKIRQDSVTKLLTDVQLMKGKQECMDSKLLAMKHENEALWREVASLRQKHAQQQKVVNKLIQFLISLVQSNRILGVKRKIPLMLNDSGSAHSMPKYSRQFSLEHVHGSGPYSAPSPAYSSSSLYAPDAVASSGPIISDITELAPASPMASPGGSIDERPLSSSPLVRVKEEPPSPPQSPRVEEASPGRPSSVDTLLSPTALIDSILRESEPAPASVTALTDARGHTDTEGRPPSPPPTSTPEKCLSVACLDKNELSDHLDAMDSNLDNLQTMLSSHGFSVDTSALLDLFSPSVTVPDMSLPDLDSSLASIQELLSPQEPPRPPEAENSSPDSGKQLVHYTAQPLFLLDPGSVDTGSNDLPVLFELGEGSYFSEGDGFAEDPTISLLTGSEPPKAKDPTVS
Chain of Hepatocyte nuclear factor 6 (Homo sapiens) (Q9UBC0 whole entry, looked up, the tested form may be a part): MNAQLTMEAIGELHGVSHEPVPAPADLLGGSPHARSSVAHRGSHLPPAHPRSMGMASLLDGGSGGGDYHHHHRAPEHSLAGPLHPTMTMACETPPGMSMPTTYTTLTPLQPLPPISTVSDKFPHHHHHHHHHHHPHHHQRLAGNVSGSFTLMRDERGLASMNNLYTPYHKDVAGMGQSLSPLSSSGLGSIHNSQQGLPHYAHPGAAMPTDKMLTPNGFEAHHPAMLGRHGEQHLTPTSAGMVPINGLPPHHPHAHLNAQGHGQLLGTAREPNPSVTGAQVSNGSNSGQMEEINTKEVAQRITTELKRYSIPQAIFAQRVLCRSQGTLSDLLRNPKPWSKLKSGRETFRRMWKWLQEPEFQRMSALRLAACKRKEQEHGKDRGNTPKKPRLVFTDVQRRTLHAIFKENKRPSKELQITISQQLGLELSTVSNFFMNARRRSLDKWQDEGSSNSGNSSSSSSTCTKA
Chain of Hypoxia-inducible factor 1-alpha (Homo sapiens) (Q16665 whole entry, looked up): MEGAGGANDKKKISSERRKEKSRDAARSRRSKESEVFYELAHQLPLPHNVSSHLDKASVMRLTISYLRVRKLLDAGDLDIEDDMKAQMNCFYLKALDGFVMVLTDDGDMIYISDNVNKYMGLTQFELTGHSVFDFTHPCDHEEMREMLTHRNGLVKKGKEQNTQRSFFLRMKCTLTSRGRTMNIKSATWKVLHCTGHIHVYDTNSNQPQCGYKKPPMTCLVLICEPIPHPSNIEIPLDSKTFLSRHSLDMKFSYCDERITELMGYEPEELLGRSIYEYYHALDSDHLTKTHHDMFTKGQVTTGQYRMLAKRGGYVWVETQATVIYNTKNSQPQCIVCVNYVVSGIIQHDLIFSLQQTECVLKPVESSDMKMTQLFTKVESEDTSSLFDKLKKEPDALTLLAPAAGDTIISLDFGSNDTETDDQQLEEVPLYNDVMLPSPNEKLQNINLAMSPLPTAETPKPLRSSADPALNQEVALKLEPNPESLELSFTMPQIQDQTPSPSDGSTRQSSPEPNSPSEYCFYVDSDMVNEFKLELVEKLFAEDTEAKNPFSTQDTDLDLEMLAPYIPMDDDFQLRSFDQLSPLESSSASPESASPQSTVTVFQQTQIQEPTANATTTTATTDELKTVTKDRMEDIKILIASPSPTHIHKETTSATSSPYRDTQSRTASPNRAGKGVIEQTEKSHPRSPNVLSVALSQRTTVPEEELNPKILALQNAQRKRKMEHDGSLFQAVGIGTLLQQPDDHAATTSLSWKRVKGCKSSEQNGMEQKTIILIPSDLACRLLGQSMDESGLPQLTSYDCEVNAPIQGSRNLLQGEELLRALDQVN

Regarding `CCCOC(=O)CCCCC(=O)OCCC`, the result in [1], in test [2], in test [3], in test [4], in test [5] and in test [6] was inactive. Besides, the result in test [7], in [8], in test [9], in test [10], in test [11] and in test [12] was inactive. Further, the call in [13], in [14], in test [15], in test [16], in [17] and in test [18] was inactive.
Regarding `COC(=O)c1ccc2cc(C(=O)OC)ccc2c1`, the result in test [1], in test [2], in [3], in test [4], in test [5] and in [6] was inactive. For the same compound, the compound was classed as inactive in test [7], in test [8], in test [9], in [10], in test [11] and in test [12]. Besides, the call in test [13], in test [14], in [15], in test [16], in test [17] and in test [18] was inactive.
Regarding `CCC(Cc1ccccc1)(C(=O)c1ccc(N2CCOCC2)cc1)N(C)C` (centres undefined), the AC50 in test [1] was 17 µM (active); in test [3], 31.6 µM (active); in [5] it was 5.54 µM (active); in test [12] it was 27.2 µM (active); in [15], 22.9 µM (active); in [17] it was 65.9 µM (active). Besides, the AC50 in [18] was 52.7 µM (active). Besides, the result in [2], in test [4], in test [6], in [7], in test [8] and in [9] was inactive. In addition, the compound was called inactive in test [10], in test [19], in [13] and in test [16].
In the case of `Nc1ccc(Cl)cc1Cl`, the result in test [1], in test [2], in test [3], in test [4], in test [5] and in test [6] was inactive. For the same compound, the compound was classed as inactive in test [7], in test [8], in test [9], in test [10], in test [19] and in test [11]. Moreover, the call in test [12], in test [14], in [15], in [16] and in test [18] was inactive.
Regarding `CCCCCCCC/C=C\CCCCCCCC(=O)OCCO`, the outcome in test [1], in test [2], in test [3], in [4], in test [5] and in test [6] was inactive. In addition, the outcome in [7], in test [8], in [9], in test [10], in test [11] and in [12] was inactive. Besides, the call in [13], in test [14], in [15], in [16], in [17] and in test [18] was inactive.
On to `CCCCCCCCCCOS(=O)(=O)O`, for which the outcome in test [1], in [2], in test [3], in test [4], in [5] and in [6] was inactive. The compound was called inactive in [7], in test [8], in [9], in [10], in test [19] and in test [12]. Besides, the outcome in [13], in [14], in [15], in [16], in [17] and in test [18] was inactive. In addition, the outcome in test [20] was inactive.
For the compound `Cc1cccc(N)n1`, the result in test [1], in test [2], in test [3], in test [4], in test [5] and in [6] was inactive. In addition, the outcome in test [7], in test [8], in test [9], in test [10], in [19] and in [12] was inactive. The compound was classed as inactive in test [13], in test [14], in test [15], in test [16], in test [17] and in [18].
Take `O=S(=O)(O)CC(O)CCl` (centres undefined): the outcome in test [1], in test [2], in [3], in test [4], in test [5] and in test [6] was inactive. In addition, the result in test [7], in [8], in [9], in test [10], in test [19] and in test [12] was inactive. In addition, the compound was classed as inactive in test [13], in test [14], in test [15], in [16], in test [17] and in test [18]. Further, in test [20], the result was inactive.

The values above are taken from PubChem BioAssay (EPA / NIEHS).
